Screening data as filed in PubChem BioAssay.
The full list was thinned out, with hits kept by preference.
KDM5B inh = blocks human KDM5B histone demethylase activity; KDM5B demethylase, FDH-coupled NADH fluorescence (FDH is formaldehyde dehydrogenase); AID 1347165; 2.6% of 220,000 active; Potency, µM (highest dose often 57.7 µM), usual class: inhibitors; Q9UGL1; active = well fitted inhibition curve with a large enough effect; also: 0% is about no effect; nearly all actives have a fitted effect of over 70% in size
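Here, H3K4me3 peptide (12.5 µM in substrate mix) is demethylated by KDM5BΔAP, 200 nM final, after 10 min compound exposure. Formaldehyde product is coupled through FDH (0.25 U/mL in mix) to NADH fluorescence; 30-min ΔRFU feeds dose-response curves.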
* marks the source's active call; other numbers are inactive results; i = inactive. Potency is read from the fitted curve at half-maximal effect.

SMILES	KDM5B inh
Cc1nc(CCC(=O)NCc2ccc3[nH]c(-c4ccccc4F)c(C)c3c2)n[nH]1	25µM*
Cc1cncc(NC(=O)CC2COc3ccc(C(=O)N(C)C)cc3N2C)c1 (centres undefined)	i
O=C(Cc1ccccc1)NCC(=O)N1CCN(c2ccccc2F)CC1	i
CC1(CNc2ccccc2)COc2ccc(C(=O)NCc3ccc(F)cc3)cc2N1 (centres undefined)	32µM*
N#Cc1cccc(NC(=O)c2cc(Cl)cc(Cl)c2)c1	i
O=C(COc1ccccc1)N1CC[C@H](c2nnc(-c3ccccc3)o2)C1	i
CCc1ccc2[nH]c(C)c(CN3CCCC(C)C3)c(=O)c2c1 (centres undefined)	i
CCOc1ccc2c(n1)CCN(C(=O)Cc1ccc(C)cc1)C2	i
COc1ccc(OC)c(-c2ncc3c(n2)OCCN(c2cccc(C(F)(F)F)c2)C3=O)c1	i
COc1ccc(C(=O)N[C@@H]2CCC[C@@H]2C(=O)NCCCN2CCOCC2)cc1	i
CN(Cc1ccco1)C(=O)c1cc(-c2ccncc2)nc2ccccc12	i
O=C(CCc1nc(CSc2n[nH]c(-c3ccc(Cl)cc3)n2)no1)Nc1ccc2ccccc2c1	i
COc1ccccc1-c1cc2c(ccn2C)c(C(=O)NCC2CCOCC2)n1	i
CC(C)NC(=O)C1c2ccccc2C(=O)N(C2CCCC2)C12CCCC2 (centres undefined)	i
Cn1c(=O)c(=O)n(C)c2cc(C(=O)NCc3ccccc3Cl)ccc21	i
O=[S+]([O-])(Nc1ccccc1)c1ccc2c(c1)OCCN(Cc1ccc(F)cc1)C2	i
CN(c1cc(=O)c2ccnc(-c3ccc(O)c(F)c3)c2o1)C1CCOCC1	32µM*
O=C(NCc1ccncc1)c1cc(C2CC2)nc2ccccc12	i
COc1cc2c(cc1OC)C(CNC(=O)C1CC1)N(C(=O)NC(C)C)CC2 (centres undefined)	i
CCCn1nc(C(=O)OCC(=O)N2CCCc3ccccc32)c2ccccc2c1=O	i
NC(=O)C(Sc1cc(Cl)ccc1Cl)c1ccccc1 (centres undefined)	i
Cc1c(C(=O)N2CCCC2)c(S(=O)(=O)N2c3ccccc3CC2C)c(C)n1C (centres undefined)	i
Cc1ccc(CC(=O)N2CCCN(c3cc(-c4ccccc4)[nH]n3)CC2)cc1	28µM*
CCO[C@H]1CN(C(=O)c2cnc(Nc3ccccc3)nc2)C[C@@H]1O	i
CCC[N+](CCC)(CC[O-])Cc1ccccc1	i
SMILES	KDM5B inh
C=CCNC(=O)c1ccccc1NC(=O)c1ccccn1	i
Fc1ccc(-c2ccnc3ncnn23)cc1	28µM*
Cc1ccc2c(C(=O)O)cc(C)nc2c1	i
O=C(CCc1nc2ccccc2s1)NCCc1cccc(F)c1	i
CC(C)NC(=O)c1cc2c(=O)n3ccccc3nc2s1	i
CC(C)N1CC[C@@H]2[C@H]1C(=O)NC[C@H](CCC(=O)N1CCN(c3ccccn3)CC1)N2C	32µM*
CC(=O)N1CCCC2(C1)CN(C)c1ccc(C(=O)NCCc3ccccc3)cc12 (centres undefined)	35µM*
CC(NS(=O)(=O)c1ccc2c(c1)CCN2C(=O)N1CCCC1)C(=O)Nc1ccccc1 (centres undefined)	i
Cc1cc(-c2cc3c(cn2)CN(Cc2ccc4[nH]ccc4c2)CCN3)ccn1	i
O=C(Nc1ccc(Cl)cc1)c1cc2n(n1)CC(c1ccc(Cl)cc1)OC2 (centres undefined)	32µM*
O=C1c2ccccc2C(c2c[nH]c3ccccc23)N1CCc1ccccc1 (centres undefined)	i
Cc1ccc(-c2csc(=Nc3ccccc3)n2-c2ccccc2)cc1	i
NS(=O)(=O)c1ccc(N/N=C/c2ccc(Cl)cc2Cl)c([N+](=O)[O-])c1	i
COc1ccc2cnn(CC(=O)Nc3cccc(Cl)c3)c(=O)c2c1OC	i
COc1cccc(-c2cc(C(=O)NC3CC3)c3ccccc3n2)c1	i
COc1ccc(C2CC(=O)Nc3c2c(C)nn3-c2ccc(Cl)nn2)cc1O (centres undefined)	i
Cc1ccc(Cl)cc1-n1nc(-c2c(C)nc3scc(CC(=O)N4CCOCC4)n3c2=O)cc1C	28µM*
O=C(c1cccc(F)c1)N1CCC(c2nc(C3CCOCC3)no2)C1 (centres undefined)	i
COP(=O)(OC)c1nc(-c2ccc(C)cc2)oc1NCc1ccco1	i
C/C(=N\O)c1cccc(-n2cccc2)c1	i
O=S1(=O)C[C@H](N2CCN(c3ncccn3)CC2)[C@@H](S(=O)(=O)c2ccccc2)C1	i
Cn1c(SCC(=O)Nc2c(F)c(F)cc(F)c2F)nc2c(=O)[nH]cnc21	i
COc1ccc(C(=O)NC2CCN(C(=O)c3cc4c(=O)[nH]c(C)cn4n3)CC2)cc1F	i
O=C(NCc1nnc2c(-c3nc(C4CC4)no3)cccn12)c1ccc(F)cc1	22µM*
OCCC#CCN1CCCCC1	i
Cc1cc(C(F)(F)F)n2ncc(C(=O)N3C[C@@H](C)[C@](O)(C4CCC4)C3)c2n1	i
Cc1csc(C(C#N)C(=O)CSc2ccc3c(c2)OCCCO3)n1 (centres undefined)	i
O=C(c1ccco1)N1CCCC(c2nn[nH]n2)C1 (centres undefined)	22µM*
